Screens from PubChem BioAssay.
AmpC inh detg = qHTS Inhibitors of AmpC Beta-Lactamase (assay with detergent); 370,000 compounds, 0.041% hits; AmpC hydrolysis of nitrocefin, absorbance 480 nm, 0.01% Triton; Potency, µM (series often up to 114 µM), without a hit: top-dose activity change, negative = inhibition, usual class: inhibitors; P00811; AID 485294, 2010;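 further: 0% = no-compound wells and -100% = no-enzyme wells; nearly all actives have a fitted effect of over 25% in size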
Target sequence (P00811 whole entry, looked up): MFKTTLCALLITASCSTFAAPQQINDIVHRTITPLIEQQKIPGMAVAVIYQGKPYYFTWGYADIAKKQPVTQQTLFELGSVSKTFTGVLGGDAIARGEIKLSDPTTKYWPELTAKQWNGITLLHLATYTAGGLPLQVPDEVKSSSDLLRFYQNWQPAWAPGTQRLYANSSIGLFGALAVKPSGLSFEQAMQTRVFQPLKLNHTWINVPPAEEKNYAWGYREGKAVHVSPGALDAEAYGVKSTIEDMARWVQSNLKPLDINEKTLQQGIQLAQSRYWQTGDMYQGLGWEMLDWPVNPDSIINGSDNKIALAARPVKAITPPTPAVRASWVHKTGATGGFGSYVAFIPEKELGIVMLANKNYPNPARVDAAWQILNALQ
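20 mM phosphate pH 7.0 + 0.01% (detergent screen) or 0.0001% Triton X-100; 5.3 nM AmpC reagent; cpd preinc 15 min RT; nitrocefin (800 uM stock) to start; A480 q20 s × 4 min; Activity was normalised to no-enzyme and no-compound control wells.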
AmpC inh no detg = qHTS Inhibitors of AmpC Beta-Lactamase (assay without detergent). P00811. AmpC nitrocefin hydrolysis, absorbance 480 nm, 0.0001% Triton. Potency, µM (highest dose often 57.1 µM), for inactives: at the top dose activity change, negative = inhibition, hits mostly inhibitors. 330,000 compounds, 0.52% hits;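 further: plate controls were no compound for no effect and no enzyme for full effect; nearly all actives have a fitted effect of over 20% in size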
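20 mM phosphate pH 7.0 + 0.01% (detergent screen) or 0.0001% Triton X-100; 5.3 nM AmpC reagent; cpd preinc 15 min RT; nitrocefin (800 uM stock) to start; A480 q20 s × 4 min; Activity was normalised to no-enzyme and no-compound control wells.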
Sm TGR inh = qHTS Assay for the Inhibitors of Schistosoma Mansoni Peroxiredoxins. purified TGR, DTNB reduction, TNB absorbance 405 nm. Potency, µM (highest dose often 114 µM), for the others: at the top dose activity change, negative = inhibition, most hits filed as inhibitors. 360,000 compounds, 3% hits. AID 485364, 2010; further: nearly all actives have a fitted effect of over 60% in size
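First, TGR (20 nM dispensed) and NADPH were mixed with compound. Second, a 15 min room-temperature incubation followed. Third, further NADPH and then DTNB were added to start the reaction. Finally, TNB absorbance was monitored kinetically.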
FBPA Giardia inh = qHTS Assay for Inhibitors of Fructose-1,6-bisphosphate Aldolase from Giardia Lamblia. A8B2U2. purified Giardia FBPA. Potency, µM (highest dose often 59.6 µM), without a hit: top-dose activity, negative = inhibition, most hits filed as inhibitors. 290,000 compounds, 0.71% hits; further: nearly all actives have a fitted effect of over 55% in size
Target sequence (A8B2U2 whole entry, looked up): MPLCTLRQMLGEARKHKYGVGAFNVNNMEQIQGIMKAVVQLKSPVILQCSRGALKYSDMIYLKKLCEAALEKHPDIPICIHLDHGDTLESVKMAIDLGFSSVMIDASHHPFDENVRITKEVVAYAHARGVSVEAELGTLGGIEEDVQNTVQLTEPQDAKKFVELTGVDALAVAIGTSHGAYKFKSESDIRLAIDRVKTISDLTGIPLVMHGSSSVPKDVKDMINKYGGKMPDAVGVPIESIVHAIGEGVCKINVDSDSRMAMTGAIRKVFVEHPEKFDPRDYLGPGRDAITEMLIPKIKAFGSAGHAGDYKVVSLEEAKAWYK
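40 nM FBPA preincubated 10 min at RT with compound (up to 57.5 uM final), then substrate plus GAPDH/TPI/NAD/arsenate coupling and diaphorase/resazurin added. Fluorescence read after 20 min at RT, 525/598 nm.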
RE007 growth inh = qHTS Assay for Inhibitors of the HIV-1 protein Vpr; Potency, µM (series often up to 92.2 µM), for inactives: at the highest dose activity change, negative = less growth, usual class: inhibitors; AID 651644, 2012; S. pombe RE007 Vpr strain, BacTiter-Glo ATP luminescence, 24 h; 360,000 compounds, 0.21% hits; active means well fitted falling curve with a large enough effect; inconclusive means small, poorly fitted or top-dose-only effect; inactive means no such curve, though single readings can be large or run the other way; further: nearly all actives have a fitted effect of over 50% in size
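Fission yeast RE007 carrying one integrated HIV-1 vpr copy, seeded at OD 0.01 in PMG+AL medium with 23 nL pinned compound. Grown 24 h at 30 degrees; viability read by BacTiter-Glo luminescence after 5 min.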
Starred values were filed as active, the others as inactive; ? = inconclusive; nt = not tested or not shown; ! = not active in a repeat; [ ] = remark or other dose. Compounds with a hit are over-represented: about 3.4% of the library has one in this group of screens. Unless noted, the call rests on the fitted dose curve; in most records, active means well fitted curve in the direction sought with a large enough effect; inconclusive means small, poorly fitted or top-dose-only effect, or another doubt; inactive means no such curve, though single readings can be large; an effect the other way counts as inactive or inconclusive. Unless noted, on the % scale 0 is the no-effect control and ±100 the full control effect; potency means the concentration at half of the fitted maximal effect.

SMILES	AmpC inh detg	AmpC inh no detg	Sm TGR inh	FBPA Giardia inh	RE007 growth inh
O=C(/C=C/c1ccco1)NCC(=O)N/N=C/c1ccc([N+](=O)[O-])cc1	3%	-30%	8.9µM*	1%	-15%
Cc1ccc(-c2nc(CS(=O)CC(=O)NC(C)CCc3ccccc3)c(C)o2)cc1 (centres undefined)	-3%	184%	8.9µM*	nt	6%
Cc1ccc(-c2ccc(CCC(=O)O)n2Cc2ccco2)cc1	-1%	-49%	35µM*	14%	7%
O=C(NCc1csc(-c2cccs2)n1)C1CCC1	2%	-10%	1%	-3%	5%
CS(=O)(=O)c1ccc2nc(NC(=O)c3ccccc3)sc2c1	?	2%	3%	-16%	-25%
O=C(Nc1ccc(C(=O)N2CCCCC2)cc1)c1ccc(Br)cc1	0%	-5%	2%	-9%	20%
COc1ccc(Cc2nnc(NC(=O)c3ccc(Cl)c([N+](=O)[O-])c3)s2)cc1	-2%	-9%	10%	0%	-3%[3.69 µM]
CCOC(=O)C1=C(C)NC(=O)CC1c1cc2c(cc1[N+](=O)[O-])OCO2 (centres undefined)	5%	-14%	3%	13µM*	-4%
CCOc1cccc(OCCOCCN2CCCC2)c1	-15%	-8%	9%	-9%	-5%
CCOc1ccc(CCNC(=O)Cn2nc(C)n3c(cc4occc43)c2=O)cc1OCC	21%	nt	-3%	nt	nt
CCOc1ccc(N2C(=O)CC(N(Cc3ccco3)C(C)=O)C2=O)cc1 (centres undefined)	-1%	50%	50µM*	-8%	2%
COc1ccccc1/C=C/C(=O)NCC(=O)N/N=C(/C)c1ccc(Cl)cc1	-5%	-25%	-20%	0%	6%
COc1ccc(CCCC(=O)NC2CCCCC2C)c(C)c1 (centres undefined)	0%	-19%	2%	0%	1%
CCn1c(CNC(=O)Cc2ccc(OC)cc2)nnc1SCC(=O)c1ccccc1	?	50%	32µM*	-17%	-18%
Cc1cc(/C=C(\C#N)C(=O)O)c(C)n1CC1CCCO1 (centres undefined)	4%	-26%	-30%	13%	6%
Cc1ccc(Cl)cc1NC(=O)c1ccc(Cn2cc(Cl)cn2)cc1	-10%	11µM*	-6%	-5%	-8%
CC1(C)CC(NS(=O)(=O)c2cccc3ccccc23)CC(C)(C)N1	2%	47%	-3%	nt	-12%
Cc1nc(-c2ccccc2)cn(O)c1=O	-1%	-29%	?	?	0%
CCOC(=O)c1c(NC(=O)c2nc(SCC)ncc2Cl)sc(C(C)=O)c1C	-9%	nt	-2%	nt	nt
CCCC(C)NC(=O)CN(c1ccc2c(c1)OCCO2)S(=O)(=O)c1ccccc1 (centres undefined)	3%	14%	4%	11%	-7%
Cc1ccc(Nc2nc(N)nc(CN3CCCCCC3)n2)cc1	?	-15%	40µM*	-2%	-14%
O=C1CN(C(=O)COc2ccc(Cl)c(Cl)c2)c2ccccc2N1	-12%	-13%	0%	nt	-7%
CCN1CCN(C(=S)NCCc2ccccc2)CC1	?	-9%	0%	?	3%
COc1ccc(C(=O)Nc2ccc3nc(C)c(C)nc3c2)cc1	1%	-9%	1%	1%	0%
COc1ccc(CC2C(=O)NC(=O)NC2=O)c(OC)c1	-13%	-10%	50µM*	-17%	-4%
SMILES	AmpC inh detg	AmpC inh no detg	Sm TGR inh	FBPA Giardia inh	RE007 growth inh
CCOC(=O)N1CCC(Nc2c(NCCCN(CC)CC)c(=O)c2=O)CC1	-10%	-18%	0%	1%	-3%
CC(C)CC1=C/C(=C/c2ccc(-c3ccccc3)o2)C(=O)O1	?	32µM*	13µM*	1%	-21%
S=c1[nH]c2cc3ccccc3cc2[nH]1	-4%	-25%	8.9µM*!	-9%	7%
CS(=O)(=O)NCCSCc1ccco1	-11%	-23%	20µM*	-10%	4%
Cc1ccc(/C=C2\C(=O)NC(=S)N(c3ccccc3F)C2=O)s1	1%	-31%	7.9µM*	-10%	-1%
CCOc1ccccc1NC(=O)CSC1=C(C#N)C(c2ccco2)C(C(=O)Nc2nc3ccccc3s2)=C(C)N1 (centres undefined)	1%	5µM*	-15%	-1%	5%
Cn1c(N)c(C(=O)COC(=O)c2ccco2)c(=O)n(C)c1=O	?	-15%	0%	5%	-4%
CCOc1ccc(NC(=O)c2sc3nc(N4CCOCC4)c4c(c3c2N)CCCC4)cc1	0%	-18%	-11%	nt	10%
CCC(Sc1ccc(C(=O)O)cc1)C(=O)O (centres undefined)	-1%	-13%	3%	5%	15%
CC(=O)Oc1cccc(N2C(=O)C3C4C=CC(C4=C(C)C)C3C2=O)c1 (centres undefined)	-9%	-15%	-24%	2%	35µM*
CCOC(=O)C1CCCN(C(=O)Cn2sc3nc(C)cc(C)c3c2=O)C1 (centres undefined)	45µM*	14µM*	?	-16%	?
Cc1ncc(CO)c2c1Oc1nc(-c3ccccc3)nc(SCC(=O)N3CCCCC3)c1C2	-15%	44%	32µM*!	nt	1%
O=C(C1=C[C@@H](c2ccc(Br)cc2)C[C@@H](OCc2ccc(CO)cc2)O1)N1CCN(Cc2ccccc2)CC1	3%	91%	25µM*	-18%	-5%
CCOC(=O)c1cnc2ccc(C)cc2c1Sc1ccccc1	-2%	12%	?	-5%	-15%
CCCNC(=O)Cc1cc(=O)[nH]c(=O)[nH]1	3%	?	1%	1%	4%
N#Cc1c(SCC(=O)Nc2nc3ccc(Br)cc3s2)sc2c(O)cc(=O)[nH]c12	3%	25µM*	-25%	-6%	-10%
COc1cc(/C=C2/C(=O)N(c3ccc(C(=O)O)cc3)N=C2C)cc(OC)c1O	1%	-6%	10µM*	?	-16%
